From PubChem BioAssay
GPR151 ag: activators of human GPR151, primary screen, cell-based, PathHunter beta-arrestin, luminescence. G-protein coupled receptor 151 (Homo sapiens), Q8TDV0. PathHunter beta-arrestin GPR151 cells. activation, % at 11.2 µM. 650,000 tested, 1% active. AID 1508602, 2020; in the data active = activation above about 4.9%;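 note: 0% = median of compound wells and 100% = cells with positive control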
MITF inh: MITF inhibitors, primary screen, biochemical, AlphaScreen, human | Microphthalmia-associated transcription factor (Homo sapiens), O75030 | AlphaScreen MITF homodimerization, bead proximity signal | inhibition, % at 2.6 µM | 650,000 tested, 0.91% active | AID 1259374, 2018; in the data active = inhibition above about 50%;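 note: 0% = vehicle wells with protein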
Target sequence (O75030 whole entry, looked up): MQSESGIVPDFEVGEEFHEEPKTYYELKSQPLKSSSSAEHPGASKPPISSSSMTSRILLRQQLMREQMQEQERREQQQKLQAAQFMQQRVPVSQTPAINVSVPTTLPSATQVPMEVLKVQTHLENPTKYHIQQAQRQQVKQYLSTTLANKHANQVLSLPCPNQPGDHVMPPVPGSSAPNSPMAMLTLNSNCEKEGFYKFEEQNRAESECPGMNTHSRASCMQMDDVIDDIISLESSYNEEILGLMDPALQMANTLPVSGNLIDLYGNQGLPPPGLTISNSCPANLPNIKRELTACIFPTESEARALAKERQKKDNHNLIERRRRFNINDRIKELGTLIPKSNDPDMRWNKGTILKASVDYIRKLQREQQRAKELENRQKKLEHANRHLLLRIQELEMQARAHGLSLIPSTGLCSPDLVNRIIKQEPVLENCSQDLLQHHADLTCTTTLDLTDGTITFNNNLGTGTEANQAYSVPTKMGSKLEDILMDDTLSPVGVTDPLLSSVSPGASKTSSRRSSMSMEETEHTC
FBW7 act: FBW7 E3 ligase activators, primary screen, biochemical, AlphaScreen, human. 650,000 tested, 0.13% active. F-box/WD repeat-containing protein 7 (Homo sapiens), Q969H0. AlphaScreen FBW7–phospho-cyclin E peptide binding, activator screen. normalized activity (activation), % at 26.1 µM. AID 1259310, 2017; in the data active = normalized activity above about 1.9%;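 note: purified mutant Fbw7 with reduced substrate affinity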
TEAD-YAP inh: TEAD-YAP interaction inhibition, primary screen, TEAD-YAP interaction inhibitor project, luminescence, HEK-TIYL cells; TEAD-Gal4/YAP UAS-luciferase luminescence; 640,000 tested, 1.4% active; AID 1259422, 2018; inhibition, % at 9.12 µM; in the data active = inhibition above about 32%;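 note: 0% = median of test compound wells and 100% = reference inhibitor wells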
* = called active by the depositor; ! = a repeat was not active. Sampled rows, rich in hits. Any-hit rate of the full collection: about 3.5%.

For CC(C)C1=NN2C(=N)/C(=C/c3cn(CCOc4ccccc4)c4ccccc34)C(=O)N=C2S1 the results were GPR151 ag 1, MITF inh 6, FBW7 act 0 and TEAD-YAP inh 4.
`CCOC(=O)C1(Cc2ccccc2C(F)(F)F)CCN(C(=O)Cc2nonc2C)CC1` gave GPR151 ag 0, MITF inh 2, FBW7 act 0 and TEAD-YAP inh -41.
`Cc1[nH]c2ccc(-c3nnc(SCCO)n3-c3ccc(Br)cc3)cc2c1C` gave GPR151 ag 0, MITF inh 0, FBW7 act 0 and TEAD-YAP inh -13.
O=C(N/N=C\c1ccc([N+](=O)[O-])s1)c1cncc(Br)c1 was read as GPR151 ag -1, MITF inh 10, FBW7 act 0 and TEAD-YAP inh 65*.
`OC(c1cccnc1)c1ccc2c(c1)CN(Cc1ccc3nsnc3c1)CCO2` (stereo not given) gave GPR151 ag 0, MITF inh 7, FBW7 act 0 and TEAD-YAP inh 0.
O=C(NCC(O)COc1ccc(Br)cc1)c1cc(-c2ccc3[nH]ncc3c2)ccn1 (stereo not given) was read as GPR151 ag 0, MITF inh 15, FBW7 act 0 and TEAD-YAP inh 1.
`Cc1ccc(-c2csc(NC(=O)c3ccc(S(=O)(=O)N4CC(C)CC(C)C4)cc3)n2)cc1` (stereo not given) gave GPR151 ag 3, MITF inh -4, FBW7 act 0 and TEAD-YAP inh -8.
CC(C)n1cnc2c(NCc3nc4ccccc4[nH]3)nc(Nc3ccc(-n4ccnc4)cc3)nc21 was read as GPR151 ag -1, MITF inh 13, FBW7 act 0 and TEAD-YAP inh 46*.
For CCN(CC)c1ccc(C2Nc3ccccc3NC3=C2C(=O)CC(C)(C)C3)cc1 (stereo not given) the results were GPR151 ag 0, MITF inh 1, FBW7 act 0 and TEAD-YAP inh 54*.
For CC(=O)Oc1ccc(C(=O)O/N=C(\N)c2cccnc2)cc1 the results were GPR151 ag -8, MITF inh 3, FBW7 act 0 and TEAD-YAP inh 35*.
Screening Cc1nc2sc(C(=O)Nc3nc4ccccc4s3)c(N)c2c(C)c1C returned GPR151 ag 2, MITF inh 8, FBW7 act 0 and TEAD-YAP inh 96*.
For C=CCNc1nc(NC2CCN(C(=O)OCC)CC2)nc(OCC)n1 the results were GPR151 ag 2, MITF inh 0, FBW7 act 0 and TEAD-YAP inh -9.
O=C(Nc1ccc(Cl)c(Cl)c1)N1CCCC1 was read as GPR151 ag 2, MITF inh -2, FBW7 act 1 and TEAD-YAP inh -17.
`CC(C)COC(=O)NC(C(F)(F)F)C(F)(F)F` gave GPR151 ag 1, MITF inh 1, FBW7 act 0 and TEAD-YAP inh 15.
`CCOC(=O)c1c(NC(=O)C2C3C=CC(C3)C2(C)C(=O)O)sc2c1CCCC2` (stereo not given) gave GPR151 ag 2, MITF inh 60*, FBW7 act -1 and TEAD-YAP inh 40*.
`COc1ccc(S(=O)(=O)NC(CC(=O)NC2CCCC2)C(C)C)cc1` (stereo not given) gave GPR151 ag 0, MITF inh -3, FBW7 act 0 and TEAD-YAP inh 4.
Cc1nc2sccn2c1-c1csc(Nc2ccc(Br)cc2)n1 was read as GPR151 ag 0, MITF inh -6, FBW7 act 0 and TEAD-YAP inh 49*.
`Nc1ccc(-c2nc3ccccc3s2)cc1` gave GPR151 ag -9, MITF inh -8, FBW7 act 0 and TEAD-YAP inh 51*.
Nc1nc(NCc2cccc(C(F)(F)F)c2)cc(Nc2cnccn2)n1 was read as GPR151 ag -1, MITF inh 4, FBW7 act 1 and TEAD-YAP inh 56*.
O=S(=O)(O)c1nc2ccccc2n1CCOc1ccc(Br)cc1 was read as GPR151 ag 0, MITF inh -4, FBW7 act 0 and TEAD-YAP inh -1.
For COc1ccc2nc(N3CCCCC3)sc2c1 the results were GPR151 ag -4, MITF inh 13, FBW7 act 2 and TEAD-YAP inh 61*.
`N#Cc1ccccc1NC(=O)C(CC(=O)O)NCc1ccccc1` (stereo not given) gave GPR151 ag 2, MITF inh 1, FBW7 act 0 and TEAD-YAP inh 6.
For N#Cc1sc(NC(=O)c2ccc(Br)cc2)nc1Cl the results were GPR151 ag -6, MITF inh 2, FBW7 act 0 and TEAD-YAP inh 47*.
Oc1ccc(/C=C/c2cc(O)cc(O)c2)cc1 was read as GPR151 ag -6, MITF inh -6, FBW7 act 0 and TEAD-YAP inh 89*!.
O=C(Cc1ccc2c(c1)OCO2)Nc1cc(Nc2ccccc2-c2ncn[nH]2)c(Cl)cn1 was read as GPR151 ag 0, MITF inh 13, FBW7 act 1 and TEAD-YAP inh 64*.
COc1cc2nc(Nc3ccccc3)nc(Nc3ccccc3)c2cc1OC was read as GPR151 ag 2, MITF inh -7, FBW7 act 0 and TEAD-YAP inh 10.
COc1ccc(CC(=O)Nc2cc(Nc3ccccc3C(=O)NC[C@H](O)C(=O)N(C)C)ccn2)cc1 was read as GPR151 ag 0, MITF inh 27, FBW7 act 0 and TEAD-YAP inh -3.
CCN1/C(=C/c2ccc3ccccc3[n+]2CC)Sc2ccc(C)cc21 was read as GPR151 ag 0, MITF inh -9, FBW7 act -1 and TEAD-YAP inh 79*.
Screening O=C(NC(=S)NC(=O)c1ccccc1F)c1ccccc1F returned GPR151 ag 2, MITF inh 8, FBW7 act 0 and TEAD-YAP inh 10.
`CSc1ccc(NC(=O)NCCN2CCN(c3cccc(Cl)c3)CC2)cc1` gave GPR151 ag 0, MITF inh -13, FBW7 act 4.4* and TEAD-YAP inh 3.
Screening Cc1cc2nc3c(=O)[nH]c(=O)[nH]c3nc2c([N+](=O)[O-])c1N returned GPR151 ag 1, MITF inh 68*, FBW7 act -1 and TEAD-YAP inh 2.
`Cc1cccc(-n2ncc3c(Nc4cccc5ccccc45)ncnc32)c1` gave GPR151 ag -1, MITF inh 19, FBW7 act 0 and TEAD-YAP inh 32*.
Screening Cc1ccc(Nc2nc3nonc3n3nnnc23)cc1C returned GPR151 ag -1, MITF inh 16, FBW7 act 0 and TEAD-YAP inh -8.
Screening COC(=O)Nc1ccc(S(=O)(=O)N2c3ccccc3CCC2C)cc1 (stereo not given) returned GPR151 ag 1, MITF inh -8, FBW7 act 0 and TEAD-YAP inh 53*.
C=CCN1C(=O)C(O)(CC(=O)c2ccc([N+](=O)[O-])cc2)c2cc(Br)ccc21 (stereo not given) was read as GPR151 ag -1, MITF inh 5, FBW7 act 1 and TEAD-YAP inh 13.
`COC(=O)C1=CN(Cc2cccs2)C=C(C(=O)OC)C1c1ccc2c(c1)OCO2` gave GPR151 ag -1, MITF inh 1, FBW7 act 0 and TEAD-YAP inh -1.
